Calls of active or inactive are those of the source.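 Rule for the calls: active = compound at 10 µM that moves glutamate potency by over twofold either way, or clearly lowers or raises peak response; inactive = the rest.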
Biological target: Metabotropic glutamate receptor 3 (Rattus norvegicus) (UniProt P31422)
Experiment: mGluR5 PAM selectivity profiling against rat mGluR3, glutamate response modulation, fold shift by Tl+ flux in HEK/GIRK cells (AID 588728)
Conditions: HEK/GIRK rat mGluR3, thallium flux, glutamate CRC fold shift, at 10 µM; Emax: measured here: glutamate max response with compound

Chain of Metabotropic glutamate receptor 3 (Rattus norvegicus) (P31422 whole entry, looked up): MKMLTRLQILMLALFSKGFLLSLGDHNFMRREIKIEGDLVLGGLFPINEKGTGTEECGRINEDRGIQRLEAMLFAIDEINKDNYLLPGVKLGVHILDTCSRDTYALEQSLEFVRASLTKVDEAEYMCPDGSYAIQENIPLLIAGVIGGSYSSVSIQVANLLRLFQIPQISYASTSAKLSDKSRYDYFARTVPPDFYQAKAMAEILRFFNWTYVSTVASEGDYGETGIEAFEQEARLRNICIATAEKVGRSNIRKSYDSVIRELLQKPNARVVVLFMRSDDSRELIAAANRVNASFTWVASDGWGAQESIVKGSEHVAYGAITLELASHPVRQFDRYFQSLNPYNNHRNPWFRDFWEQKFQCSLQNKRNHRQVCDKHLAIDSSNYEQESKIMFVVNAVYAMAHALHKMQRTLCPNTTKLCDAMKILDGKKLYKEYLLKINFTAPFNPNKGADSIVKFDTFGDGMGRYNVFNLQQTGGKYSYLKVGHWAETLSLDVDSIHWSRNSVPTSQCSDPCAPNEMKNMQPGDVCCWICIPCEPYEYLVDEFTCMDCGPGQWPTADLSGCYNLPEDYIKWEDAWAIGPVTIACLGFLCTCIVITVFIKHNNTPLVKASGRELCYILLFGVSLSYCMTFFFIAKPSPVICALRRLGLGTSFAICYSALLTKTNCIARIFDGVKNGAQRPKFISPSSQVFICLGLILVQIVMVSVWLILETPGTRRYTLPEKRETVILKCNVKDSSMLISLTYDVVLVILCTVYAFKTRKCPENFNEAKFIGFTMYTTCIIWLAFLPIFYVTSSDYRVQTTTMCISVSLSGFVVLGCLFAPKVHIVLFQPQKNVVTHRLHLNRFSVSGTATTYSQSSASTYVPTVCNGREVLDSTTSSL

| SMILES | Emax [%] | fold shift |
| --- | --- | --- |
| C[C@@H](NC(=O)c1ccc(C#Cc2cccc(F)c2)cn1)C(C)(C)O | 89 | 0.95 (inactive) |
| CC1(NC(=O)c2ccc(C#Cc3cccc(F)c3)cn2)COC1 | 84 | 0.85 (inactive) |
